# Sampled rows, rich in hits. Any-hit rate of the full collection: about 6.1%.
# D3 antag: blocks the human D3 dopamine receptor. P35462. D3R cells, DiscoveRx beta-arrestin luminescence, antagonist mode; hits give low values. max response, negative = inhibition, %. 2.5% of 360,000 active; in the data active = max response below about -50%; inconclusive = no clear call, values can overlap the other calls
#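 Cells expressing the human receptor were seeded at 1500 cells/well, incubated overnight at 37 degrees C in 5% CO2, then exposed to library compounds with dopamine controls for 90 minutes at 37 degrees C before luminescent detection.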
# D1 antagonist: blocks dopamine activation of the human D1 receptor; P21728; HEK293 TREx D1 cells, calcium flux, dopamine EC80; hits give low values; activity change, negative = inhibition, % at 10 µM; 3.2% of 360,000 active; in the data active = activity change below about -30%
#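 Allosteric or orthosteric antagonism assessed as attenuation of the calcium response to EC80 dopamine, added 180 s after compound, in induced HEK293 Trex D1 cells loaded with no-wash calcium dye.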
# ERG Ets-DNA blk: blocks human ERG Ets domain binding to DNA; P11308; fluorescence polarization, His-ERG Ets domain / labelled DNA; Potency, µM (titrated, usually from 76.9 µM), usual class: inhibitors; 0.028% of 370,000 active; AID 624246; active = well fitted inhibition curve with a large enough effect in the polarisation, with a control signal flat; inconclusive = small, poorly fitted or top-dose-only effect, or effect the other way, or a change in a side signal; inactive = no such curve, though single readings can be large or run the other way; the % refers to the polarisation;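 note: polarization taken with two DNA probes labelled with fluorescein and Texas red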
# Target sequence (P11308 whole entry, looked up, the tested form may be a part): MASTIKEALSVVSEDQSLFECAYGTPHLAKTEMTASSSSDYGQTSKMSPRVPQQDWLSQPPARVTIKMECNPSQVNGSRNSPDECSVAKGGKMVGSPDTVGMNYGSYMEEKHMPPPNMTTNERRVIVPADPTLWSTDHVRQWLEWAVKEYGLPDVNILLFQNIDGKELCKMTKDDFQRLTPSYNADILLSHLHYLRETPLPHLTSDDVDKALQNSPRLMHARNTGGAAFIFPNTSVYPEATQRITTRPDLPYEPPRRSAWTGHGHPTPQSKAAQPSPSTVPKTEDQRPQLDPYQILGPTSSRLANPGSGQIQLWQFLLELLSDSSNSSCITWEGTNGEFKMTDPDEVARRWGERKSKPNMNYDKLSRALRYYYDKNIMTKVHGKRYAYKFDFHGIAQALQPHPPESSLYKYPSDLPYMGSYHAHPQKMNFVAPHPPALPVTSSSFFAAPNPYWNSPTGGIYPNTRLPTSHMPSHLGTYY
#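 His-tagged ERG Ets domain (1 uM in the protein solution; 300mM KCl, 50mM Tris-HCl, 1mM EDTA, 1mM DTT, pH 7.5) received compound, then a probe mix of 5 nM fluorescein-DNA and 100nM Texas-615-DNA. Fluorescence polarization was read for both dyes.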
# D1 agonist: agonists of human D1 dopamine receptor. P21728. HEK293 T-REx D1 cells, calcium flux, agonist mode. activation, % at 2 µM. 1% of 360,000 active. AID 504660; in the data active = activation above about 30%
#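 Tetracycline-induced HEK293 TREx D1 cells, force-coupled to calcium signalling, were dye-loaded with a no-wash calcium kit. Compound was pin-added after a 10 s baseline. Fluorescence was read kinetically at 1 cycle/s for 180 s, with calcium rises flagged as agonism.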
# D3 ag: agonists of human D3 dopamine receptor. P35462. D3R DiscoveRx beta-arrestin cells, luminescence, 90 min. max activation, %. 0.58% of 410,000 active. AID 652048; in the data active = max activation above about 30%
#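 Agonist mode: compounds and dopamine controls were applied to plated cells for 90 min at 37 degrees C after an overnight attachment at 1500 cells/well. Luminescent read-out followed 30 - 60 minutes at room temperature with DiscoveRx detection reagent.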
# D1 PAM: enhances dopamine response at the human D1 receptor; P21728; HEK293 TREx D1 cells, calcium flux, dopamine EC20 potentiation; potentiation, % at 10 µM; 0.036% of 360,000 active; AID 504651; in the data active = potentiation above about 30%
# A number is an active result; . = inactive; ? = inconclusive; / = not tested or not shown; ! = a repeat was not active.
SMILES,D3 antag,D1 antagonist,ERG Ets-DNA blk,D1 agonist,D3 ag,D1 PAM
CC(C(=O)c1ccccc1)[n+]1cccc(Br)c1 (stereo unspecified),-71,.,.,.,.,.
O=C(c1cn(CC(=O)N2CCCC2)c2ccccc12)C1CCCCC1,.,.,.,.,.,.
COc1ccccc1NS(=O)(=O)c1cc([N+](=O)[O-])ccc1N/N=C/c1c(C)[nH]c2ccccc12,-52,.,.,62,.,.
CCCCn1nc2cc(C(=O)NCC34CC5CC(CC(C5)C3)C4)ccc2c1OC,.,.,.,.,.,.
COc1ccc(/C=N/NC(=O)c2cccc([N+](=O)[O-])c2)cc1OC(=O)c1ccccc1,?,.,.,.,.,.
COc1ccc(CNC(=O)C2CCN(C(=O)c3ccc(-c4ccccc4)cc3)CC2)cc1,.,.,.,.,.,.
Cc1cc2oc(=O)cc(CN3CCN(S(=O)(=O)c4cccs4)CC3)c2cc1C,.,-44,.,.,.,.
Cn1cnnc1SCC(=O)c1ccc(O)c(O)c1,.,.,.,.,39,.
CC(C)N=C(NC#N)SCc1ccccc1F,.,-49.2,.,.,.,.
CS(=O)(=O)N1CCc2cc(C(=O)NCCc3ccccc3)ccc21,/,.,.,.,.,.
Cc1ccc(N2CCN(C(=O)c3cn(C)c4ccc(S(=O)(=O)N5CCC(C)CC5)cc4c3=O)CC2C)cc1 (stereo unspecified),/,.,.,.,.,.
O=[N+]([O-])c1cccc(NC(=S)NCc2ccncc2)c1,.,-40,.,.,.,.
O=C(CN(Cc1ccccc1)S(=O)(=O)c1ccc(F)cc1)NCc1ccncc1,.,.,.,.,.,.
O=C(Nc1cccc(NC(=O)c2ccccc2Cl)c1)c1ccco1,.,.,.,.,.,.
CC(C)(C)[C@H]1COC(=O)[C@@H](Cc2ccc(F)cc2)C/C=C\C[C@@H](CC(=O)N[C@@H](CO)Cc2ccccc2)C(=O)N1,.,/,.,/,.,/
O=C(CSc1ccc(Cl)cc1)Nc1ccc(N2CCN(c3ccccc3)CC2)c(F)c1,.,.,.,.,.,.
CCOc1ccc(/C=C/C(=O)N(CC)CC(=O)Nc2ccc3c(c2)OCCO3)cc1OCC,-57,.,.,.,.,.
O=C(NCNC(=O)c1ccccc1)c1ccccc1,.,.,/,.,.,.
Cc1nnc2sc(-c3cccc(F)c3)nn2c1=O,.,.,.,.,.,.
COc1cccc(NC(=O)Cc2c(O)c3ccccc3[nH]c2=O)c1,.,.,.,.,.,.
COC(=O)Nc1ccc(S(=O)(=O)NCc2ccccn2)cc1,.,.,.,.,.,.
COc1ccc(C(C(=O)NCC2CCCO2)N(C(=O)Cn2nnc3ccccc32)c2ccc(NC(C)=O)cc2)c(OC)c1 (stereo unspecified),.,-67,.,.,.,.
Cc1cc(C(F)(F)F)nn1Cc1n[nH]c(=S)n1-c1cccc(Cl)c1,.,-32,.,.,.,.
Cc1ccc(C)c(NC(=O)Cn2cc(C(=O)c3ccc(Cl)cc3)c(=O)c3ccc(C)nc32)c1,/,.,.,.,.,.
Oc1c(Cl)cc(Cl)cc1/C=N/c1nc(-c2ccc(Cl)cc2)cs1,-82,.,.,.,.,.
SMILES,D3 antag,D1 antagonist,ERG Ets-DNA blk,D1 agonist,D3 ag,D1 PAM
CCN(CCCNC(=O)c1cc2cc3ccc(OC)cc3nc2s1)c1cccc(C)c1,/,.,.,.,.,.
COC(=O)c1ccc(NC(=O)CCN2CCCCC2)cc1,-52!,.,.,.,.,.
CC(=O)Nc1ccc(C2=CC(=O)C[C@H](c3ccc(Cl)cc3)C2)cc1,.,-53,.,.,.,.
CCOC(=O)c1cc(C)n(CC2CCC(C(=O)Nc3ccc(OC)cc3)CC2)c1C (stereo unspecified),/,.,.,.,30,.
Cc1cc(C(=O)N2CCN(c3ccc([N+](=O)[O-])cc3)CC2)n[nH]1,.,-32,.,.,.,.
Cc1nc(C)c(C)nc1C,/,.,/,.,/,.
O=C(Nc1c2c(nc3ccccc13)CCCC2)c1ccccc1F,.,-37,.,.,.,.
O=C(NC(=S)NNC(=O)c1ccccc1F)c1cccnc1,.,.,.,.,.,.
Cc1ccc(CNC(=O)C2CCC(=O)N2Cc2ccc(C)cc2)cc1 (stereo unspecified),.,-40.2,.,.,.,.
C=CCn1cc(CN2CCC(C(=O)Nc3cccc(-c4cccc(F)c4)c3)CC2)c(C)n1,.,-38.6,.,.,.,.
